# Reference: PubChem BioAssay
# Assay: small-molecule binders of probe aInhba, primary screen, biochemical, small-molecule microarray, 635/667 nm fluorescence (AID 1148);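 also: score merges 667nm spot fluorescence with signal-to-noise for antibody binding to printed compounds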
# Settings: higher = more signal
row,SMILES,composite z-score
1,CCCC[C@@H](O)C1=C(C)Cn2c(=O)n(-c3ccccc3)c(=O)n2[C@H]1CO,-0.251
2,CCOC(=O)C[C@H]1[C@H](OC(=O)c2cc3ccccc3oc2=O)[C@@H](NC(=O)Cc2ccc(OC)cc2)c2cc(OCCCO)ccc2N1C(=O)Cc1ccc(OC)cc1,-0.185
3,COC(=O)C1=CC(CCCO)=CC(c2ccc(CN3CCCC3)cc2)N(C)C=C1C(=O)OC (stereo not given),0.0658
4,CCOC(=O)C[C@H]1[C@H](OC(=O)c2ccc(-c3ccccc3)cc2)[C@@H](NC(=O)c2ccc(-c3ccccc3)cc2)c2cc(OCCCO)ccc2N1C(=O)c1ccccc1,0.108
5,COc1ccc(C(=O)Nc2cccc(CN3C(=O)[C@]4(O[C@H](CC(=O)N(CCO)Cc5ccccc5)[C@@H]([Si](C)(C)c5ccc(OC)cc5)[C@@H]4C)c4ccccc43)c2)cc1,-0.0131
6,O=C(N1CCOCC1)[C@]1(CCS(=O)(=O)c2ccccc2)N=C(c2ccc(OCCCO)cc2)O[C@@H]1c1ccccc1,0.212
7,CC(C)c1ccc(NN2C(C(O)c3ccccc3)C=CC3C(=O)N(c4ccccc4)C(=O)C32)cc1 (stereo not given),0.271
8,COc1ccc([Si](C)(C)[C@H]2[C@H](CC(=O)N3CCC[C@H]3CO)O[C@@]3(C(=O)N(C)c4c(Br)cc(C)cc43)[C@@H]2C)cc1,0.462
9,COCCCNC(=O)[C@]1(Cc2ccccc2N=[N+]=[N-])N=C(c2ccc(OCCCO)cc2)O[C@@H]1c1ccccc1,0.974
10,[N-]=[N+]=NCc1ccccc1[C@H]1OC(c2ccc(OCCCO)cc2)=N[C@@]1(Cc1ccccc1N=[N+]=[N-])C(N)=O,0.472
